We go through 26 compounds from PubChem BioAssay (NCATS).

Each structure is given as a SMILES string. Records with an inconclusive call do not appear. Active and inactive are the calls of the source. Calls follow the shape of the dose curve; as a rule, active = well fitted cell-killing curve with a large enough effect; inconclusive = small, poorly fitted or top-dose-only effect; inactive = flat fitted curve, though single readings scatter.
% is scaled to controls: 0 for no effect and ±100 for the full control effect; potency is read from the fitted curve at half-maximal effect.

This test in a line: HEK-293 Cancer Cell Toxicity qHTS against the NCATS CANVASS Library (AID 1347355). Also: nearly all actives have a fitted effect of over 65% in size. The settings on record: HEK-293 viability, CellTiter-Glo luminescence, 72 h; series mostly up to 46.1 µM; activity change, negative = cytotoxicity: at the top concentration. From the text:
Natural products and their derivatives continue to be wellsprings of nascent therapeutic potential. However, many laboratories have limited resources for biological evaluation, leaving their previously isolated or synthesized compounds largely or completely untested. To address this issue, the Canvass library of natural products was assembled (https://tripod.nih.gov/canvass), in collaboration with academic and industry researchers, for quantitative high-throughput screening (qHTS) across a diverse set of cell-based and biochemical assays. The pure (>85% purity by liquid chromatography/mass spectrometry [LC/MS]) Canvass library of 346 natural products were submitted by 45 academic laboratories and companies around the world. We collected pure natural products to circumvent deconvolution and structure elucidation due to time and resource limitations. The library was formatted into 1536-well plates and evaluated in 50 qHTS (in an 11-pnt concentration series) bioassays with broad scope of disease-relevant mechanisms. The resulting data set from 50 different assays was then systematically analyzed to identify overall trends and specific natural products with interesting biological activities. Reported herein are the results of each individual qHTS and their corresponding assay protocol. National Center for Advancing Translational Sciences (NCATS), Rockville, MD National Institute of Health (NIH), Bethesda, Maryland
Cancer Cell Toxicity COV-362, OV-KATE, OV-SAHO, UWB1.289, UWB1.289-WTBRCA1, HEK-293, HPAF-II, Panc-1005, SW1088, and U-118MG-screen protocol. 1. In a 1536 well, white solid bottom tissue culture plates (Corning 7494), corresponding cells (COV-362, OV-KATE, OV-SAHO, UWB1.289, UWB1.289-WTBRCA1, HEK-293, HPAF-II, Panc-1005, SW1088, or U-118MG) were dispensed in each well at a final concentration of 1000 cells / well (6uL volume) using the Multidrop Combi (Thermo Fisher Scientific) dispenser. 2. The plates were incubated for 4 hours at 37 degrees C/5% CO2/95% Rh. 3. Compounds were pin transferred (~23nL volume) via Wako Pin-tool (Wako Automation, Richmond VA) equipped with a 1536 pin head. The assay plates were treated with compounds in an 11-pnt concentration series with a final concentration range of […] to 85uM. 4. Bortezomib was used as a single dose control (0.5mM column 4, rows 1 - 32) at a final concentration of 1.9uM and as a 16pnt titration (1mM; 1:2 dilution; 16-points; n = 2; column 3, rows 1 - 32) with final concentration range of 0.1nM - 3.8uM. 5. The assay plates were incubated for 72 hours at 37 degrees C/5% CO2/95% Rh. 6. 3uL CellTiter-Glo detection reagent was then added to the plates (columns 2 - 48, rows 1 - 32) and incubated at room temperature for additional 15min. 7. Luminescence signal was acquired via the ViewLux plate reader (PerkinElmer) using a clear filter, 2 second exposure and 2x binning settings.
`CCCCC[C@@H]1OC(=O)[C@@H](C)N(C)C(=O)[C@H](CCCCC)OC(=O)C(C)N(C)C(=O)[C@H](CCCCC)OC(=O)[C@@H](C)N(C)C(=O)[C@H](CCCCC)OC(=O)C(C)N(C)C1=O` (stereo partly specified): the Potency is 4.18 µM (active).

Consider `CNCCc1ccc(O)cc1`, for which the “activity change, negative = cytotoxicity” value was 0.978% (inactive).

As to `CC[N@@+]1([O-])C[C@]2(C)CC[C@@H](O)[C@@]34C5C[C@H]6CC[C@@]5(C(C[C@H]23)C41)[C@H](O)[C@@]6(O)CO` (stereo partly specified), the “activity change, negative = cytotoxicity” value was 0.828% (inactive).

Consider `O=C(c1ccccc1O)c1[nH]c(Cl)c(Cl)c1-n1c(C(=O)c2ccccc2O)cc(Cl)c1Cl`, for which the Potency was 4.18 µM (active).

For `CCN1C[C@]2(C)CC[C@@H](O)[C@]34C1[C@H](C[C@H]23)C12CCC(CC14)[C@](O)(CO)[C@H]2O` (stereo partly specified), the compound was called inactive.

On to `C/C=C1/CN2CC[C@]34C(=Nc5ccccc53)[C@@H]2C[C@@H]1[C@H]4C(=O)OC`, for which the “activity change, negative = cytotoxicity” value is -5.23% [at 91.4 µM] (inactive).

As to `CO[C@@H](/C=C/CC/C=C/C(=O)O)[C@@H](O)[C@H](C)[C@@H](O)/C(C)=C/[C@H](C)C(=O)CCCC1CC(=O)NC(=O)C1`, the outcome was inactive.

With `CC1=CC(=O)C2=C(C)C[C@H](O)[C@@H]3[C@H](OC(=O)[C@@H]3C)[C@@H]12`, the “activity change, negative = cytotoxicity” value is -12.5% (inactive).

Turning to `CC1=CC2CC[C@@H]3[C@@H](C)C[C@H](C)[C@@H](C1)N23` (stereo partly specified), the compound was classed as inactive.

In the case of `NCCc1ccccc1`, the call was inactive.

Consider `CN(C)Cc1c[nH]c2ccccc12`, for which the “activity change, negative = cytotoxicity” value is -5.59% (inactive).

For `C[C@@H]1CC[C@@H](c2ccoc2)N2C[C@@]3(CC[C@@H]12)CS[C@@]1(CC[C@H]2[C@H](C)CC[C@@H](c4ccoc4)N2[C@@H]1O)C3`, the Potency is 7.43 µM (active).

With `c1ccc2c3c([nH]c2c1)CNCC3`, the “activity change, negative = cytotoxicity” value was -5.24% (inactive).

Turning to `CNCCc1c[nH]c2ccccc12`, the “activity change, negative = cytotoxicity” value is -3.87% (inactive).

On to `COc1ccc2c(c1)[nH]c1c(C)nccc12`, for which the Potency was 7.62 µM (active).

On to `CNCCc1ccccc1`, for which the “activity change, negative = cytotoxicity” value is -10.8% (inactive).

Regarding `CC(=O)N[C@H]1CCN2CCC[C@H]12`, the “activity change, negative = cytotoxicity” value was -8.6% [at 103 µM] (inactive).

Take `C=C1[C@@H](C)[C@H]2[C@H](Cc3ccccc3)NC(=O)[C@]23OC(=O)/C=C/[C@H](O)CCC[C@@H](C)C/C=C/[C@H]3[C@@H]1O`: the Potency was 9.35 µM (active).

Turning to `CC=C1CN(C=O)[C@H]2C[C@@H]1[C@@H](C(=O)OC)[C@@]13CCOC21Nc1ccccc13` (stereo partly specified), the “activity change, negative = cytotoxicity” value is -3.56% (inactive).

For `COC(=O)C1=C2Nc3ccccc3[C@@]23CCN2CC(C(C)=O)C1C[C@H]23` (stereo partly specified), the “activity change, negative = cytotoxicity” value was -7.74% (inactive).

As to `CCC[C@H]1CC[C@H]2[C@H](C)CCC[C@H]2N1`, the “activity change, negative = cytotoxicity” value was 0.625% (inactive).

For the compound `CCC(=O)CCCCC[C@@H]1NC(=O)[C@H]2CCCCN2C(=O)[C@H]([C@@H](C)CC)NC(=O)[C@H](Cc2cn(OC)c3ccccc23)NC1=O`, the Potency was 0.935 µM (active).

Take `CCCC[C@@H]1CC[C@H]2CCCC(CCC)N12` (stereo partly specified): the “activity change, negative = cytotoxicity” value was -13.8% (inactive).

As to `CO[C@@H](/C=C/CC/C=C/C(=O)O)[C@@H](O)[C@H](C)/C=C(\C)[C@@H](O)[C@H](C)C(=O)CCCC1CC(=O)NC(=O)C1`, the outcome was inactive.

Regarding `COc1ccc(C23Oc4cc(OC)cc(OC)c4[C@](O)([C@H](c4ccccc4)C2C(=O)NCCCCNC(=O)c2ccccc2)[C@@H]3O)cc1` (stereo partly specified), the result was inactive.

Turning to `C[C@]12CC(O)C3[C@@H](CCC4C[C@@H](O)CC[C@@]43CO)[C@@]1(O)CCC2C1=CC(=O)OC1` (stereo partly specified), the “activity change, negative = cytotoxicity” value is -8.04% (inactive).
